m-calpain inh: inhibitors of pig calpain II; purified calpain II, fluorogenic peptide substrate, 30 min; inhibition, % at 16 µM; 220,000 compounds, 0.37% hits; AID 1236;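 active = inhibition above about 50%, limit read from the data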
L major viab: Leishmania major promastigote growth inhibition; 200,000 compounds, 9% hits; inhibition, % at 10 µM; Leishmania major promastigotes, resazurin fluorescence viability; in the data active = inhibition above about 50%;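 also: promastigotes grown with compound for 44 hours at 28 °C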
ROMK primary: human ROMK K+ channel modulation, primary screen; P48048; Tet-inducible ROMK, thallium flux fluorescence; actives lie on both sides; B-score at 10 µM; 130,000 compounds, 2% hits; AID 1918;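 active = signal ratio slope over the read window, or its plate-corrected B-score, at least 3 SD from the plate mean, either direction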;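 also: B-score of the F/F0 ratio slope over 7 to 12 s after thallium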
Cl transport mod: modulates chloride dependent transport by human KCC2 | Q9H2X9 | KCC2 cells, thallium flux FluoZin-2 fluorescence | B-score of Tl+ flux slope (higher = more flux/activation; lower = inhibition) at 10 µM | 190,000 compounds, 2.2% hits;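 active = thallium flux slope and its plate-corrected score both differing from the plate sample mean at a set confidence after two filtering rounds, in either direction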;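 also: slope of fluorescence scaled to starting intensity during 10 to 20 s after thallium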
Target sequence (Q9H2X9 whole entry, looked up): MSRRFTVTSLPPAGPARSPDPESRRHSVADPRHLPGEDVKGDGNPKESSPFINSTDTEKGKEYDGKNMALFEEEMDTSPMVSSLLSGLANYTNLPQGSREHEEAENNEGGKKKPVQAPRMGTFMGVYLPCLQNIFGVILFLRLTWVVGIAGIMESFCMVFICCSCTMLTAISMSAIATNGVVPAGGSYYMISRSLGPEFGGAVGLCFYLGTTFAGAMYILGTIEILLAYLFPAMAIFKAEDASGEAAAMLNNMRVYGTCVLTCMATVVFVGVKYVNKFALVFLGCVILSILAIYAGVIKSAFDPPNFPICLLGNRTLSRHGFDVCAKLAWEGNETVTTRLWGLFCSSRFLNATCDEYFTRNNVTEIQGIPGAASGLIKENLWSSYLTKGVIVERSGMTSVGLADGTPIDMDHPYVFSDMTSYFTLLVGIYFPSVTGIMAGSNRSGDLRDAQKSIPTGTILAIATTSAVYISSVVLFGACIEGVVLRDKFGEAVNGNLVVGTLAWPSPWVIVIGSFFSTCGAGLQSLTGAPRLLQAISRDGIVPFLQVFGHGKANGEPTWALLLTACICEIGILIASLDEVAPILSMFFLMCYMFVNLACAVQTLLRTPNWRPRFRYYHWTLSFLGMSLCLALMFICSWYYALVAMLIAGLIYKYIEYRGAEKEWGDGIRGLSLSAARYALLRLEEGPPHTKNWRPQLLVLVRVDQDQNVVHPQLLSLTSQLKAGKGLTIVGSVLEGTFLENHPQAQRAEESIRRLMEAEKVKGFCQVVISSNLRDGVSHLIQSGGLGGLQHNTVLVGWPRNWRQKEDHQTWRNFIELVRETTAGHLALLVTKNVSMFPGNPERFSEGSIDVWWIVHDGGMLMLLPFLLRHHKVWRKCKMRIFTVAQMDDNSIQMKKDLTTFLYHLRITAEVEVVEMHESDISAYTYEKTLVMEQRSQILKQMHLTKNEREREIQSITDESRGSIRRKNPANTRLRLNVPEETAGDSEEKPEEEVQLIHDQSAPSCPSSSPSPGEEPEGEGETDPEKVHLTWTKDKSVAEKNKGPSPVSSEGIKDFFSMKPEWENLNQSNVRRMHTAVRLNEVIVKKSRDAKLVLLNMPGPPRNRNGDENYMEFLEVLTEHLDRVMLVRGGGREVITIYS
WT yeast gro inh: growth inhibition of WT yeast, mitochondrial fusion screen; mitochondrial fusion phenotypic screen, WT strain; inhibition, % at 10 µM; 190,000 compounds, 2.1% hits; AID 1362; in the data active = inhibition above about 58%; tested in S. cerevisiae
Lmaj promast 1uM: blocks Leishmania major promastigote growth at 1 uM, repeat screen | 1,100 compounds, 13% hits | AID 1258 | L. major promastigote growth, resazurin fluorescence, 48 h | inhibition, % at 1 µM | shares compounds with L major viab;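 active = inhibition above about 50% in both repeat tests, limit read from the data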
* = called active by the depositor. Shown are actives, neighbours in structure and some others; about 12% of the full set was active somewhere.

COc1ccc(/C(C)=N/N=C(N)N)c(O)c1 was read as m-calpain inh 18 and Cl transport mod -0.46.
For Cc1cc(Cl)nc(Cl)c1C(=O)NC(=O)NCCC(C)C the results were m-calpain inh 41, L major viab 1, ROMK primary -1.1, Cl transport mod -0.11 and WT yeast gro inh 4.
`CC(C)C1N=C(c2ccc3c(c2)OCO3)CC(c2ccccc2O)N1` (configuration not stated) gave m-calpain inh -28, L major viab 99*, ROMK primary -0.64, Cl transport mod -1.5, WT yeast gro inh 18 and Lmaj promast 1uM 26.
Screening COc1cc(/C=N/NC(=O)C23CC4CC(CC(C4)C2)C3)cc(Br)c1O returned m-calpain inh -51, L major viab -4, ROMK primary -0.66, Cl transport mod 0.00032 and WT yeast gro inh -2.
Cc1nc(NC(=O)c2ccc(Cl)cc2)sc1Cc1ccc2c(c1)OCO2 was read as m-calpain inh -371, L major viab 73*, Cl transport mod -0.37 and WT yeast gro inh 1.
For CCOc1ccc(C2=Cc3cc(OC)c(OC)cc3C(=C(Cl)Cl)O2)cc1 the results were m-calpain inh -41, L major viab -2, ROMK primary -0.16, Cl transport mod -0.47 and WT yeast gro inh -7.
Cc1ccsc1/C=N\NC(=O)c1n[nH]c2c1CCC2 was read as m-calpain inh -1, L major viab 4, Cl transport mod -1.2 and WT yeast gro inh -17.
O=C(CCN1C(=O)c2ccccc2C1=O)C1=NN[C@@H]2C(=O)N(c3ccc4c(c3)OCCO4)C(=O)[C@H]12 was read as m-calpain inh 22 and Cl transport mod -0.047.
`CC(C)CCCNc1nc(N2CCOCC2)nc(N2CCOCC2)n1` gave m-calpain inh -8, L major viab 24, Cl transport mod 0.048 and WT yeast gro inh -8.
Screening Nc1ccccc1-c1nnc(SCc2ccccc2Cl)[nH]c1=O returned m-calpain inh 8, L major viab -4, ROMK primary -2.3 and WT yeast gro inh 38.
Clc1ccc(Nc2ccccc2)nn1 was read as m-calpain inh -1 and Cl transport mod 0.55.
O=C(Nc1ccccc1)c1ccc(Nc2c([N+](=O)[O-])cc([N+](=O)[O-])c3ccccc23)cc1 was read as m-calpain inh -67, L major viab 78*, Cl transport mod 0.11 and WT yeast gro inh 0.
For Cc1ccccc1NC(=O)COC(=O)/C=C/c1cn(-c2ccccc2)nc1-c1cccnc1 the results were m-calpain inh -21, L major viab 53*, ROMK primary 0.44, Cl transport mod -0.53 and WT yeast gro inh 9.
For COc1ccccc1N(C)S(=O)(=O)c1ccc(C(=O)Nc2ccc3nc(C)sc3c2)cc1 the results were m-calpain inh -10, L major viab 100*, ROMK primary -1.3, Cl transport mod -2.3 and WT yeast gro inh 25.
For CN1CCN(Cc2cc(COCc3ccccc3)c3cccnc3c2O)CC1 the results were m-calpain inh 0, L major viab 100*, ROMK primary -1.1 and WT yeast gro inh -1.
Screening O=C(CCc1ccccc1)Nc1nnc(-c2ccccn2)o1 returned m-calpain inh -38, L major viab 62*, Cl transport mod 0.18, WT yeast gro inh 1 and Lmaj promast 1uM 34.
COC(=O)CN1C(=O)N/C(=C/c2ccccc2OC)C1=O was read as m-calpain inh -24, L major viab -2, ROMK primary 0.44, Cl transport mod -0.16 and WT yeast gro inh -4.
For CCc1nnc(NC(=O)C2=CCN(S(=O)(=O)c3ccc(F)cc3)CC2)s1 the results were m-calpain inh 2 and Cl transport mod 0.85.
Screening Cc1c(=O)n(OCc2ccccc2F)c2ccccc2[n+]1[O-] returned m-calpain inh 73*, L major viab 73*, WT yeast gro inh -2 and Lmaj promast 1uM -19.
`CC(=O)c1cccc(S(=O)(=O)N2CCN(c3nc4cc(C)cc(C)c4cc3C#N)CC2)c1` gave m-calpain inh -74, L major viab 50*, Cl transport mod 0.46, WT yeast gro inh 6 and Lmaj promast 1uM -14.
`Cc1cc(-n2c(C)cc(C(=S)N3CCOCC3)c2C)ccc1Br` gave m-calpain inh 17, L major viab 57*, Cl transport mod inactive, WT yeast gro inh 35 and Lmaj promast 1uM -9.
COc1ccc(CSC2=NCCN2)cc1Cl was read as m-calpain inh -26, L major viab 99*, ROMK primary -0.52, Cl transport mod 0.85, WT yeast gro inh -10 and Lmaj promast 1uM -11.
O=C(c1cccc(Br)c1)c1cn(-c2ccccc2)nc1C(=O)c1ccccc1 was read as m-calpain inh 22, L major viab 88*, ROMK primary -0.84, Cl transport mod 1.8, WT yeast gro inh 0 and Lmaj promast 1uM 7.
Screening NC(=O)N/N=C/c1ccc(N2CCOCC2)s1 returned m-calpain inh -18, L major viab 60*, ROMK primary 0.84, Cl transport mod -1, WT yeast gro inh -3 and Lmaj promast 1uM -8.
COc1ccc(N(CC(=O)Nc2cccc(N(C)S(C)(=O)=O)c2)S(=O)(=O)c2ccccc2)cc1Cl was read as m-calpain inh -55, L major viab 56*, ROMK primary 0.93, Cl transport mod -0.085, WT yeast gro inh 3 and Lmaj promast 1uM -6.
COc1ccc(C(C(=O)Nc2ccc(F)cc2)N(C(=O)Cn2nnc3ccccc32)C2CC2)cc1 (configuration not stated) was read as m-calpain inh -12, L major viab -6 and WT yeast gro inh 68*.
Screening CN(C)/C=C(\C#N)c1nc2ccccc2[nH]1 returned m-calpain inh -3, L major viab 18, ROMK primary -1.3 and WT yeast gro inh 16.
COc1ccccc1N=Cc1c(C)[nH]n(-c2ccc(C)cc2C)c1=O was read as m-calpain inh -32, L major viab 7, Cl transport mod -0.8 and WT yeast gro inh -15.
O=[N+]([O-])c1ccccc1C1Nc2cccc3cccc(c23)N1 was read as m-calpain inh -10, L major viab 97*, WT yeast gro inh -10 and Lmaj promast 1uM -9.
For COc1cccc(CNc2nc3ccccc3n2CCN2CCCCC2)c1 the results were m-calpain inh -12, L major viab 44, ROMK primary -1.3 and WT yeast gro inh 31.
For COc1cc2c(cc1NC(=S)NC(=O)c1c(OC)cccc1OC)oc1ccccc12 the results were m-calpain inh -5, L major viab 88*, Cl transport mod -0.79, WT yeast gro inh 3 and Lmaj promast 1uM 46.

Assay outcomes deposited in PubChem BioAssay by several laboratories.
